Drawing on PubChem BioAssay (NCI), this text covers growth for 14 compounds.

Molecules are shown by their SMILES. The panel holds about 83,000 compounds, 20% with a hit somewhere; the sample as a whole holds those more often.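 How to read the values: 0–100, growth inhibition (40 = 60% inhibited); 0, no net growth; -100 to 0, cell death (-40 = 40% of starting cells died; -100 = all dead).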 Calls of active or inactive are those of the source. The calls were made as follows: active = growth percent below 10; inactive = the rest.

The test has as its system HL-60(TB) leukemia. Put plainly: NCI-60 one-dose screen, 48 h (100 = growth as untreated, 0 = no growth, -100 = all killed). The conditions noted are these: 10 µM unless noted.
With `COc1ccc(Br)c(/C=C2\SC(=Nc3ccc(O)cc3)NC2=O)c1`, the growth is 76.6% (inactive).
Consider `CC1Cc2ccc(OCCN(C)C)cc2C1=O` (centres undefined), for which the growth was 111% (inactive).
In the case of `CCCCCCCCOC(=O)CC[C@@H](C)[C@H]1CC[C@H]2[C@@H]3[C@H](OC(=O)CCN)C[C@@H]4C[C@H](OC(=O)CCN)CC[C@]4(C)[C@H]3C[C@H](OC(=O)CCN)[C@]12C` it was 43.7% (inactive); in that of `Cc1cccc2c(=O)c3c(sc12)c(NCCCNCCO)nc1ccccc13`, 14.6% (inactive).
In the case of `CC(=O)OC1Oc2cc(C)c(C)cc2-c2oc(=O)c(-c3ccccc3)cc21` (centres undefined) it was -39.1% (active); in that of `CNC(=O)c1ccccc1Oc1nc(Nc2cc(OC)c(OC)c(OC)c2)ncc1Br`, 53.2% (inactive).
Turning to `Oc1[nH]c2ccc(Cl)cc2c1/C=c1/ccc2c(c1)N=C(c1ccc(C(F)(F)F)cc1)N=2`, the growth was 75.1% (inactive).
For the compound `Cc1ccc(S(=O)(=O)N(CCC(=O)O)c2ccccc2)cc1`, the growth is 92.1% (inactive).
For `N=C(N)N=Nc1ccc(NN=C(N)N)c2ccccc12`, the growth was 113% (inactive).
In the case of `CC(C)CCSc1nc(-c2ccc(F)cc2)c(C#N)c(N2CCN(C)CC2)n1` it was 73.8% (inactive); in that of `Cc1ccc(CNc2ccc3nc(CCC(C)C)[nH]c3c2)cc1`, 93.7% (inactive); in that of `Cc1nn(-c2ccccc2)c(Oc2ccccc2)c1/C=N/NC(=O)Cn1c(=O)sc2ccccc21`, 5.9% (active).
Take `CC(=O)Nc1nc2c(s1)CCc1c-2cn(S(=O)(=O)c2ccccc2)c1-c1ccccc1`: the growth is 71% (inactive).
As to `O=C(Nc1cc(Cl)cc(Cl)c1)Oc1c(Cl)c(Cl)c(Cl)c(Cl)c1Cl`, the growth was 60.9% (inactive).
